From ChEMBL document CHEMBL3988442, “University of Dundee, Small-Polar-MMV Screening Library” (2021)
Out of some 65,000 compounds screened, about 65 (0.1%) showed an effect of 50% or more. Only a selection was taken, and strong results are over-represented in it overall.

Biological target: Tryptophan--tRNA ligase (Mycobacterium tuberculosis (strain ATCC 25618 / H37Rv)) (UniProt P9WFT3)
Test: Biochemical assay for Mt-TrpRS
Format: functional
Set-up: scale not given: direction of the effect not stated beside the values
Settings: 10 µM

Tryptophan--tRNA ligase (Mycobacterium tuberculosis (strain ATCC 25618 / H37Rv)), sequence (P9WFT3 whole entry): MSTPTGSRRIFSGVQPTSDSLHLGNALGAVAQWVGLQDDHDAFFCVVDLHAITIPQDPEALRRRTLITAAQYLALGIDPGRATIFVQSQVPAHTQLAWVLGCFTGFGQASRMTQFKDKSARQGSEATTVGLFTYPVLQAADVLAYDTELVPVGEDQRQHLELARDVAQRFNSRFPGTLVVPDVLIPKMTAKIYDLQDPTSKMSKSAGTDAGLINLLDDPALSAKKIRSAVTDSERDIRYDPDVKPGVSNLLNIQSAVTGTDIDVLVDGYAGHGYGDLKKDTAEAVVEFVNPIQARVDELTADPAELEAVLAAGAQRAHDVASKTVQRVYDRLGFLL

Compound	Percent Effect
O=C(NCc1ccccc1)N1C[C@H]2CCN[C@H]2C1	2.62%
CCC(O)CN1CCN(C(=O)c2cc3ccccc3n2CC)CC1 (stereo unspecified)	84.1%
COc1ccccc1CN1CCC(c2nccc(C)n2)C1 (stereo unspecified)	22%
CN(Cc1nnc2n1CCC2)C(=O)c1ccc2c(c1)OCO2	-1.84%
O=C(NS(=O)(=O)c1cccnc1)C1CC(c2ccccc2)=NO1 (stereo unspecified)	54.1%
Cn1cnnc1C1CCN(C(=O)CCOc2ccc(Cl)cc2)CC1	64.2%
CCNC(=O)[C@@H]1C[C@@H](N)CN1C(=O)c1cc2ccccc2[nH]1	2.18%
CCN(c1ccc(C(=O)N2CCCC2c2cnn(C)c2)cn1)C(C)C (stereo unspecified)	64.8%
Cn1ccnc1CN1CCN2C[C@H](Oc3ccccc3)C[C@H]2C1	2.44%
COc1c(CNC2CCN(c3ccccn3)CC2)c(C(C)C)nn1C	1.1%
CC(C)NC(=O)N1CCC2(CC1)C(=O)NCCN2Cc1ccccc1	-4.29%
Cc1ncsc1C(=O)N(Cc1ccccc1)C1CC1	-6.55%
CCn1cnnc1CNC(=O)NC(c1cccs1)C1CCCC1 (stereo unspecified)	55.9%
CCCc1nnc(NC(=O)NC(C)Cn2cccn2)s1 (stereo unspecified)	-6.24%
Cc1cnn(CC2CCCN2Cc2nnc(C)o2)c1 (stereo unspecified)	-10.6%
Cc1cnn(CC2CCCCN2Cc2nc(N)c3ccccc3n2)c1 (stereo unspecified)	1.18%

Compound	Percent Effect
c1cnnc(NCC2CN(CCn3cccn3)CCO2)c1 (stereo unspecified)	-1.42%
Cc1nnc([C@@]23CCO[C@@H]2CCN(S(C)(=O)=O)C3)o1	14.4%
c1ccc(NC[C@@H]2CCC[C@@H]3CN(Cc4cc[nH]n4)C[C@@H]32)nc1	-8.1%
CCN1CCCN(c2ccc(-n3ccc(C)n3)nn2)CC1	1.17%
COCCNC(=O)[C@H]1C[C@@H]2CCN(c3ccccc3)C[C@H]2O1	6.99%
CCc1nnc(CN2CCCC2Cn2cc(C)cn2)o1 (stereo unspecified)	9.78%
COc1ccc(Cc2nnc(NC(=O)C3CC34CCC4)s2)cc1OC (stereo unspecified)	1.5%
CS(=O)(=O)N1C[C@@H]2OCC(=O)N(CC3CCC3)[C@@H]2C1	-0.527%
CCNC(=O)N(C)C(c1cccc(F)c1)c1ccccn1 (stereo unspecified)	2.8%
c1cnc(-c2nc(CN3CCn4c(nnc4C4CC4)C3)cs2)nc1	-3.46%
O=C([C@H]1CN(Cc2nccs2)C[C@H]2OCC[C@@H]12)N1CCCC1	4.93%
O=S1(=O)CCC(N(Cc2nc(-c3ccccn3)no2)Cc2cccs2)C1 (stereo unspecified)	-6.38%
Cc1nn(C)c(N(C)C)c1CNCCCNS(C)(=O)=O	24.1%
CC(NCc1c(C(C)C)nn(C)c1N1CCOCC1)C(=O)N(C)C (stereo unspecified)	71.4%
CCc1cnc(N2C[C@H]3C[C@H](C(=O)NC)[C@@H](C2)O3)nc1	-4.37%
